Reference: PubChem BioAssay AID1233 (SRMLSC, 2008)
Entries with a potency or affinity are not part of this list. Calls of active or inactive are those of the source.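 The calls were made as follows: active = a dose-response curve fit returns a half-maximal inhibitory concentration, extrapolated values included; inactive = the fit returns no such concentration.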

What follows are molecules tested against HMG-CoA reductase [Enterococcus faecalis] (UniProt Q9FD70) (assay: class II HMG-CoA reductase inhibition potency – biochemical, Enterococcus faecalis, confirmation (AID 1233;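 also: 0% = full reaction carrier wells and 100% = background wells lacking mevalonate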)). Settings: purified E. faecalis HMGR, NADPH absorbance 340 nm kinetics; series mostly up to 100 µM; inhibition: at the top concentration.

inhibition, inactive:
O=c1c(OC2OC(CO)C(O)C(O)C2O)c(-c2ccc(O)c(O)c2)oc2cc(O)cc(O)c12 (stereo not drawn) -3.08%
CCN(CC)S(=O)(=O)c1ccc(C(=O)Nc2c3c(nn2C(C)(C)C)CS(=O)(=O)C3)cc1 -0.5%
COc1ccc2cc(C3NC(=O)c4ccccc4N3)c(Cl)nc2c1 (stereo not drawn) -3.73%
CCc1nc(N)nc(N)c1-c1ccc(Cl)cc1 -0.14%
Cc1nn(CCC(=O)NNC(=S)Nc2ccc([N+](=O)[O-])cc2)c(C)c1[N+](=O)[O-] -3.33%
S=C(NCc1ccccc1)N1CCN(c2cccc(Cl)c2)CC1 -0.43%
COc1cc2c(cc1OC)CN(C(C)C(=O)N1CCc3ccccc31)CC2 (stereo not drawn) -8.07%
COc1ccc(N(C(C)C(=O)N/N=C/c2ccc(OC(C)C)cc2)S(C)(=O)=O)cc1 (stereo not drawn) -1.95%
CC(NCCC(c1ccccc1)c1ccccc1)c1ccccc1 (stereo not drawn) -3.54%
O=C1CN(C(=O)CSc2nc3cc(Cl)ccc3c(=O)n2Cc2ccccc2)c2ccccc2N1 -1.36%
Cc1ccsc1C=C1C(=O)c2ccccc2C1=O -0.95%
CCCSc1nnc2n(N)c(=O)c3ccccc3n12 -3.93%
O=C(CNC(=O)c1ccccc1)N/N=C/c1cccs1 0.73%
O=C1CC(=O)N(Cc2ccco2)C(=S)N1 -2.11%
CCOC(=O)Cc1csc(NC(=O)COc2cccc(C)c2)n1 -3.23%
CCCC(=O)Nc1sc(C(=O)Nc2cccc(N)c2)c(C)c1C(=O)OC -0.06%
Fc1ccccc1Cn1cnc(NC(=S)NCCc2ccccc2)n1 -8.26%
Cn1c(CSc2nc3ccccc3s2)nc2ccccc21 -3.96%
Cc1nnc(SCc2ccccc2Cl)n1CC1CCCO1 (stereo not drawn) -1.03%
O=C(OCC(=O)N1CCN(C(=O)c2ccco2)CC1)c1cc(-c2ccco2)nc2ccccc12 -0.43%
CNc1cc(N2CCCCCC2)ccc1[N+](=O)[O-] -0.58%
CCN(CC)c1ccc(-c2n[nH]c(=S)n2-c2ccccc2C)cc1 -8.49%
Cc1cnc(NC(=O)CSc2nnc(-c3ccc(Cl)cc3Cl)n2N)s1 1.88%
CN(C)c1ccc(P(=O)(OCc2ccccc2)C(O)c2ccncc2)cc1 (stereo not drawn) -0.24%
C=CCn1c(Oc2ccccc2)nc2c1c(=O)n(C)c(=O)n2C 0.56%
Cc1c(Br)c([N+](=O)[O-])nn1C(C)C(=O)Nc1ccc2c(c1)OCO2 (stereo not drawn) -2.77%
O=C(COC(=O)Cc1c(Cl)cccc1Cl)NCCC1=CCCCC1 -4.75%
CCCCN(C(=S)Nc1cccc(C)c1C)c1c(N)n(CCC)c(=O)[nH]c1=O -2.1%
COc1cc(C)nc(Oc2ccc(OCCOc3ccccc3)nn2)n1 -3.5%
N#CCCCn1c(=O)oc2ccccc21 -2.84%
CCCCC(c1nnnn1CCOC)N1CCN(CC)CC1 (stereo not drawn) 1.84%
COc1ccc2oc(=Nc3ccc(C(=O)O)cc3)c(C(=O)NCc3ccco3)cc2c1 -5.55%
Cc1cc(N2CCN(c3nc(-c4ccc([N+](=O)[O-])cc4)cs3)CC2)c2ccccc2n1 -5.17%
COc1ccc(CCNC(=O)CCNC(=O)c2ccc(Cl)cc2)cc1OC -6.35%
NC1=NC(=O)S/C1=C\c1ccc(F)cc1 -4.82%
Clc1ccc2c(c1)C(c1cccs1)=NNC(c1cccnc1)=N2 -2.29%
Cc1nc2c([nH]1)C1(CCN(Cc3ccccc3)CC1)C(C#N)=C(N)O2 10.2%
O=C(COC(=O)/C=C/c1ccco1)Nc1ccc(F)cc1Cl -0.84%
